Assay outcomes (PubChem)
Rows were chosen to be rich in hits. Some 4% of all compounds tested hit in one or more screens of this group.
Mtb FBA inh = Mtb fructose-bisphosphate aldolase inhibition | purified M. tuberculosis FBA, fluorescence read-out | AID 588726 | 360,000 compounds, 2.3% hits | inhibition, % at 1 µM | P9WQA3;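 also: 0% = vehicle and 100% = reference inhibitor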
GDH-TPI counter-1 = GDH-TPI coupled enzyme inhibition counter-screen. GDH-TPI coupled enzyme counterscreen, NADH absorbance. inhibition, % at 4.8 µM. 360,000 compounds, 1.2% hits. AID 588335; in the data active = inhibition above about 30%;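 also: 0% = DMSO wells and 100% = wells lacking the enzyme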
RecA intein inh = blocks M. tuberculosis RecA intein splicing. inhibition, % (concentration not given with the values). 290,000 compounds, 0.75% hits. P9WHJ3. cell-free RecA intein splicing, fluorescence; in the data active = inhibition above about 30%;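 also: 0% = vehicle wells and 100% = reference inhibitor control wells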
Mtb bLac sens = beta-lactam sensitization of Mtb H37Rv; M. tuberculosis H37Rv growth with meropenem, percent inhibition; inhibition, % at 25 µM; 330,000 compounds, 0.27% hits; AID 434955; call rule not given here;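 also: growth measured after seven days incubation then overnight dye step; 0% = bacteria only wells and 100% = bacteria with antibiotic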
Rv3671c protease = Rv3671c (M. tuberculosis) protease inhibition; P9WHR9; inhibition, % at 5.96 µM; 320,000 compounds, 0.048% hits; in the data active = inhibition above about 38%;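 also: extracellular domain of Rv3671c used as enzyme; 0% = enzyme with DMSO and 100% = no enzyme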
UGM FP inh = inhibitors of M. tuberculosis UDP-galactopyranose mutase. purified UGM, fluorescence polarization probe displacement. inhibition, % at 10 µM. 320,000 compounds, 0.06% hits. AID 504406; in the data active = inhibition above about 10%, passing the limit was not always enough
Target sequence (P9WIQ1 whole entry, looked up): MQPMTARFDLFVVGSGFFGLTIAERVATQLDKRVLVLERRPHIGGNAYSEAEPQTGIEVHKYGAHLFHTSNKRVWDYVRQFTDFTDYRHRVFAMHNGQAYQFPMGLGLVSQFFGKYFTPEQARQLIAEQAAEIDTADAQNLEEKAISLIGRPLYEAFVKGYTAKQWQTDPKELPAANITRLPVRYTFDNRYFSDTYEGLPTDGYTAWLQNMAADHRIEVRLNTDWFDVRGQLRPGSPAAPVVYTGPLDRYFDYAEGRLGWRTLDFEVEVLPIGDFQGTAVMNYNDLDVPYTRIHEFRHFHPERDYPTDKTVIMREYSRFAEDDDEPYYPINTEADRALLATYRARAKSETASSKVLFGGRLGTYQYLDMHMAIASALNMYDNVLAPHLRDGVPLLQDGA
Mtb FBA inh conf = confirmation of M. tuberculosis fructose-bisphosphate aldolase inhibitors. shares compounds with Mtb FBA inh. purified M. tuberculosis FBA, fluorescence read-out. inhibition, % at 1 µM. 5,600 compounds, 78% hits. AID 651616;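 also: 0% = vehicle wells and 100% = reference inhibitor wells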
GDH-TPI counter-2 = inhibits GDH-TPI coupling enzymes, flagging Mtb FBA hits. shares compounds with Mtb FBA inh. GDH-TPI coupled enzyme counterscreen, fluorescence. inhibition, % at 1 µM. 5,600 compounds, 81% hits. AID 652141; in the data active = inhibition above about 10%
An asterisk follows results filed as active. Rule as the data show it, unless noted: active = inhibition above about 27%; inactive = the rest.

Screening Cc1c(OC(C)C(=O)NCC(O)c2ccccc2)ccc2c3c(c(=O)oc12)CCC3 (configuration not stated) returned Mtb FBA inh 29*, GDH-TPI counter-1 17, RecA intein inh -2, Mtb bLac sens 3, Rv3671c protease -9, UGM FP inh 2, Mtb FBA inh conf active and GDH-TPI counter-2 active.
`Cc1ccc(/C=N/n2cc(-c3ccccc3)[nH]c2=S)s1` gave Mtb FBA inh 21, GDH-TPI counter-1 3, RecA intein inh 2, Mtb bLac sens -1, Rv3671c protease 2 and UGM FP inh -1.
O=C1NC(=O)c2c(NC(=O)C3CCCO3)cccc21 (configuration not stated) was read as Mtb FBA inh 36*, GDH-TPI counter-1 16, RecA intein inh 1, Mtb bLac sens 4, Rv3671c protease -5, UGM FP inh -2, Mtb FBA inh conf 97* and GDH-TPI counter-2 88*.
Screening O=C(Cc1ccc(S(=O)(=O)N2CCOCC2)s1)N1CCN(S(=O)(=O)c2cccc([N+](=O)[O-])c2)CC1 returned Mtb FBA inh 3, GDH-TPI counter-1 -2, RecA intein inh -1, Mtb bLac sens -7, Rv3671c protease 0 and UGM FP inh -2.
Cc1ccc(CNC(=O)CN(C(=O)C2(C)CC(=O)N=C3C=CC=CN32)c2cc(C)ccc2C)cc1 (configuration not stated) was read as Mtb FBA inh 91*, GDH-TPI counter-1 22, RecA intein inh 1, Mtb bLac sens 0, Rv3671c protease -8, UGM FP inh 0, Mtb FBA inh conf active and GDH-TPI counter-2 active.
`COc1ccc(-c2cc(C(=O)NCC3CCCO3)c3ccccc3n2)cc1` (configuration not stated) gave Mtb FBA inh 46*, GDH-TPI counter-1 9, RecA intein inh -3, Mtb bLac sens 3, Rv3671c protease 2, UGM FP inh 2, Mtb FBA inh conf 178* and GDH-TPI counter-2 173*.
`C/C(=N\NC(=O)c1cc(C)oc1C)c1ccc(C)c([N+](=O)[O-])c1` gave Mtb FBA inh -2, GDH-TPI counter-1 7, Mtb bLac sens 5, Rv3671c protease -6 and UGM FP inh 2.
`Cc1cc(OC(C)C(=O)NCCN2CCOCC2)c2c(C)cc(=O)oc2c1` (configuration not stated) gave Mtb FBA inh 33*, GDH-TPI counter-1 -3, RecA intein inh 0, Mtb bLac sens -6, Rv3671c protease 1, UGM FP inh 2, Mtb FBA inh conf 76* and GDH-TPI counter-2 64*.
For Cc1nc2sc(-c3ccccc3)cc2c(=O)n1-n1cccc1 the results were Mtb FBA inh 1, GDH-TPI counter-1 25, RecA intein inh -3, Mtb bLac sens -6, Rv3671c protease -16 and UGM FP inh 5.
Screening CN(C)c1cc(NC(=O)CNC(C)(C)C)c2ccccc2n1 returned Mtb FBA inh 22, GDH-TPI counter-1 1, RecA intein inh -1, Mtb bLac sens 2, Rv3671c protease 9 and UGM FP inh -2.
Screening CC(C)CCOCc1nc2sc3c(c2c(=O)[nH]1)CCC(C)C3 (configuration not stated) returned Mtb FBA inh 0, GDH-TPI counter-1 10, RecA intein inh -4, Mtb bLac sens -2, Rv3671c protease -7 and UGM FP inh 5.
`Cn1c(-c2ccccc2O)cc2ccccc21` gave Mtb FBA inh 32*, GDH-TPI counter-1 -4, RecA intein inh 13, Mtb bLac sens 6, Rv3671c protease -10, UGM FP inh 1, Mtb FBA inh conf 140* and GDH-TPI counter-2 119*.
For C[C@@H]1CN(S(=O)C(C)(C)C)[C@@H](CCO)/C1=C\c1ccccc1 (some centres not stated) the results were Mtb FBA inh -1 and GDH-TPI counter-1 2.
`CCC1CC(C(=O)Nc2ccccc2)C(=O)O1` (configuration not stated) gave Mtb FBA inh 1, GDH-TPI counter-1 1, RecA intein inh 1, Mtb bLac sens 1, Rv3671c protease 6 and UGM FP inh -3.
Screening O=C(NC1=NCCS1)c1cc(-c2cccs2)nc2ccccc12 returned Mtb FBA inh 44*, GDH-TPI counter-1 17, RecA intein inh -16, Mtb bLac sens 10, Rv3671c protease -10, UGM FP inh -1, Mtb FBA inh conf 87* and GDH-TPI counter-2 63*.
For COc1ccccc1C(CNC(=O)c1ccc(C)c(S(=O)(=O)N2CCCCC2)c1)N1CCCC1 (configuration not stated) the results were Mtb FBA inh 1 and GDH-TPI counter-1 4.
For COc1ccc(-c2cc(C(F)(F)F)c(C#N)c(SCC(=O)O)n2)cc1 the results were Mtb FBA inh 11, GDH-TPI counter-1 4, Mtb bLac sens -8, Rv3671c protease 5 and UGM FP inh 4.
COc1ccc(NC(=O)c2cc3c(=O)n(C)c4ccccc4c3s2)cc1OC was read as Mtb FBA inh 1, GDH-TPI counter-1 6, RecA intein inh 1, Mtb bLac sens 5, Rv3671c protease -3 and UGM FP inh 3.
`CCCC(=O)N1CCC1(C)C(=O)Nc1ccc2nccnc2c1` (configuration not stated) gave Mtb FBA inh 43*, GDH-TPI counter-1 24, Mtb FBA inh conf 45* and GDH-TPI counter-2 24*.
For Cn1c2ccc(F)cc2c2ncn(CC3CCCO3)c(=O)c21 (configuration not stated) the results were Mtb FBA inh 27*, GDH-TPI counter-1 17, RecA intein inh -1, Mtb bLac sens 0, Rv3671c protease -2, UGM FP inh 0, Mtb FBA inh conf 176* and GDH-TPI counter-2 180*.
For COc1ccc(NC(=O)C2Cc3c(-c4ccc5c(c4)OCO5)ccnc3O2)cc1OC (configuration not stated) the results were Mtb FBA inh 48*, GDH-TPI counter-1 6, Mtb FBA inh conf 27* and GDH-TPI counter-2 19*.
`COc1ccc(-c2cc(=O)oc3cc(OC(C)C(=O)NC4CC4)ccc23)cc1` (configuration not stated) gave Mtb FBA inh 1, GDH-TPI counter-1 4, RecA intein inh -1, Mtb bLac sens 1, Rv3671c protease 0 and UGM FP inh -2.
For O=C(Cn1c(=O)oc2ccccc21)N1CCN(c2ccc(N3CCOCC3)nn2)CC1 the results were Mtb FBA inh 28*, GDH-TPI counter-1 14, RecA intein inh -4, Mtb bLac sens 8, Rv3671c protease -3, UGM FP inh -1, Mtb FBA inh conf 132* and GDH-TPI counter-2 80*.
Screening COc1ccc(Br)cc1CNC(=O)c1ccc2c(c1)N(C)CCS2 returned Mtb FBA inh 50*, GDH-TPI counter-1 4, RecA intein inh -1, Mtb bLac sens -3, Rv3671c protease 0, UGM FP inh 1, Mtb FBA inh conf active and GDH-TPI counter-2 152*.
For COc1cc2c(c3ccccc13)CCCC2=O the results were Mtb FBA inh 110*, GDH-TPI counter-1 11, Mtb FBA inh conf 116* and GDH-TPI counter-2 91*.
`Cc1ccc(Cl)cc1N(CC(=O)NC(C)c1ccccc1)S(C)(=O)=O` (configuration not stated) gave Mtb FBA inh 13, GDH-TPI counter-1 10, RecA intein inh -1, Mtb bLac sens 0 and UGM FP inh -2.
